Results reported in the supplement of paper PMC12350171.
Where a name gives a salt, the structure may show the parent alone.

What was measured:
Conditions in all cases: 20 µM
[1] = test system: Salmonella enterica typhimurium; test: growth AUC normalised to DMSO control (fraction of control); higher = less growth inhibition, active = hit call of the paper
Procedure, shortened: (§1)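 Hemin and NAD were added to the medium for Haemophilus parainfluenzae. All pathogens, after two anaerobic passages, were inoculated at a starting OD578 of 0.01 into pre-reduced mGAM plates with 20 μM compound and 1% DMSO under breathable seals, and OD578 was read hourly for 24 h in three biological replicates. AUC of each growth curve was obtained with the trapezoidal rule up to the exponential-to-stationary transition and normalised to DMSO controls from the same plate.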

Shigella flexneri = test: as above
Procedure, shortened: as §1

Vibrio cholerae = test: as above
Procedure, shortened: as §1

[2] = test system: Yersinia pseudotuberculosis; test: as above
Procedure, shortened: as §1

P. vulgatus RND KO = test: growth AUC normalised to DMSO control (median) (fraction of control); higher = less growth inhibition, active = hit call of the paper
Procedure, shortened: (§2)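 For normalised area under the curve, growth curves were truncated at entry into stationary phase, integrated by the trapezoidal rule and divided against vehicle wells on the same plate. The curves came from strains passaged twice overnight without oxygen and then grown in mGAM in 96-well plates at a starting OD578 of 0.01. Each well held an approved-drug library compound at 20 μM with 1% DMSO, and OD578 was read hourly for 24 h in an anaerobic incubator. Values are medians of three biological replicates.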

P. vulgatus WT = test: as above
Procedure, shortened: as §2

[3] = test system: S. enterica typhimurium WT; test: as above
Procedure, shortened: as §2

[4] = test system: S. enterica typhimurium tolC KO; test: as above
Procedure, shortened: as §2

Measured: growth AUC normalised to DMSO control
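For growth AUC normalised to DMSO control (median) in this document: active when median AUC fell below 0.1.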

CN1[C@@H]2CC[C@H]1C[C@@H](OC(=O)c1c[nH]c3ccccc13)C2 [Tropisetron hydrochloride]
inactive: [1] 1.01 | Shigella flexneri 0.997 | Vibrio cholerae 1.01 | [2] 1 | P. vulgatus RND KO 1.01 | P. vulgatus WT 1.02 | [3] 1.01 | [4] 1

Nc1c2c(nc3ccccc13)CCCC2 [Tacrine hydrochloride]
inactive: [1] 0.995 | Shigella flexneri 1.03 | Vibrio cholerae 1.02 | [2] 0.98 | P. vulgatus RND KO 0.999 | P. vulgatus WT 1.06 | [3] 0.986 | [4] 0.992

COc1cccc2c1C(=O)c1c(O)c3c(c(O)c1C2=O)C[C@@](O)(C(C)=O)C[C@@H]3O[C@H]1C[C@H](N)[C@H](O)[C@H](C)O1 [Daunorubicin hydrochloride]
active: [4] 0.00353
inactive: [1] 0.998 | Shigella flexneri 0.959 | Vibrio cholerae 1.04 | [2] 0.978 | P. vulgatus RND KO 0.865 | P. vulgatus WT 0.95 | [3] 0.999

O=C1NCN(c2ccccc2)C12CCN(CCCC(c1ccc(F)cc1)c1ccc(F)cc1)CC2 [Fluspirilene]
inactive: [1] 1.04 | Shigella flexneri 1.01 | Vibrio cholerae 1.04 | [2] 1.01 | P. vulgatus RND KO 1 | P. vulgatus WT 1.01 | [3] 1.02 | [4] 0.988

CN(C)CCOc1ccc(/C(=C(/CCCl)c2ccccc2)c2ccccc2)cc1 [Toremifene]
inactive: [1] 1.01 | Shigella flexneri 1.05 | Vibrio cholerae 1.05 | [2] 1.06 | P. vulgatus RND KO 0.973 | P. vulgatus WT 1.01 | [3] 1.02 | [4] 0.983

Oc1c(Cl)cc(Cl)c2cccnc12 [Chloroxine]
active: [1] 0.922 | Shigella flexneri 0.884 | Vibrio cholerae 0.0387 | [2] 0.652 | P. vulgatus WT 0.0729
inactive: P. vulgatus RND KO 0.32 | [3] 0.969 | [4] 0.568

C[N+]1(CCCCC[N+]2(C)CCCC2)CCCC1 [Pentolinium bitartrate]
inactive: [1] 0.991 | Shigella flexneri 1 | Vibrio cholerae 0.874 | [2] 0.994 | P. vulgatus RND KO 1 | P. vulgatus WT 0.978 | [3] 0.989 | [4] 0.996

NC[C@@H]1O[C@H](O[C@H]2[C@@H](O)[C@H](O[C@@H]3[C@@H](O)[C@H](N)C[C@H](N)[C@H]3O[C@H]3O[C@H](CN)[C@@H](O)[C@H](O)[C@H]3N)O[C@@H]2CO)[C@H](N)[C@@H](O)[C@@H]1O [Neomycin sulfate]
inactive: [1] 1.01 | Shigella flexneri 1.04 | Vibrio cholerae 1.05 | [2] 1 | P. vulgatus RND KO 1.02 | P. vulgatus WT 1.01 | [3] 0.999 | [4] 1.03

CC1(C)O[C@@H]2[C@@H](CO[C@@]3(COS(N)(=O)=O)OC(C)(C)O[C@@H]23)O1 [Topiramate]
inactive: [1] 0.985 | Shigella flexneri 1.02 | Vibrio cholerae 1.02 | [2] 1.01 | P. vulgatus RND KO 0.961 | P. vulgatus WT 0.967 | [3] 0.996 | [4] 0.992

CCc1ccc(CCOc2ccc(CC3SC(=O)NC3=O)cc2)nc1 (configuration not stated) [Pioglitazone]
inactive: [1] 0.967 | Shigella flexneri 0.958 | Vibrio cholerae 0.911 | [2] 0.922 | P. vulgatus RND KO 0.994 | P. vulgatus WT 0.992 | [3] 0.996 | [4] 0.993

CN(C)CCCSC(=N)N [Dimaprit dihydrochloride]
inactive: [1] 0.991 | Shigella flexneri 1 | Vibrio cholerae 0.986 | [2] 1 | P. vulgatus RND KO 0.99 | P. vulgatus WT 0.999 | [3] 1 | [4] 1.01

O=C(O)c1cccnc1Nc1cccc(C(F)(F)F)c1 [Niflumic acid]
inactive: [1] 0.989 | Shigella flexneri 0.998 | Vibrio cholerae 0.897 | [2] 1.01 | P. vulgatus RND KO 0.907 | P. vulgatus WT 0.936 | [3] 1 | [4] 0.961

CN1CCCN(C(c2ccccc2)c2ccc(Cl)cc2)CC1 (configuration not stated) [Homochlorcyclizine dihydrochloride]
inactive: [1] 0.971 | Shigella flexneri 0.938 | Vibrio cholerae 0.861 | [2] 0.965 | P. vulgatus RND KO 0.972 | P. vulgatus WT 0.984 | [3] 1 | [4] 0.956

COc1cc(C(=O)NCc2ccc(OCCN(C)C)cc2)cc(OC)c1OC [Trimethobenzamide hydrochloride]
inactive: [1] 1.02 | Shigella flexneri 1.01 | Vibrio cholerae 1.05 | [2] 1.02 | P. vulgatus RND KO 1.02 | P. vulgatus WT 1.05 | [3] 0.999 | [4] 1.01

CC(=O)Oc1cccc2c1C(=O)c1c(OC(C)=O)cc(C(=O)O)cc1C2=O [Diacerein]
inactive: [1] 1 | Shigella flexneri 0.997 | [2] 1.01 | P. vulgatus WT 0.324 | [3] 0.995 | [4] 0.38
active: Vibrio cholerae 0.784 | P. vulgatus RND KO 0.0327

CN1CCN(CCCN2c3ccccc3Sc3ccc(Cl)cc32)CC1 [Prochlorperazine dimaleate]
inactive: [1] 1.01 | Shigella flexneri 1.02 | Vibrio cholerae 0.947 | [2] 1 | P. vulgatus RND KO 1.01 | P. vulgatus WT 0.981 | [3] 0.996 | [4] 0.892

CC(C)(C)NC[C@H](O)c1ccc(O)c(CO)c1 [Levalbuterol hydrochloride]
inactive: [1] 0.95 | Shigella flexneri 1.01 | Vibrio cholerae 1.01 | [2] 0.992 | P. vulgatus RND KO 0.962 | P. vulgatus WT 0.992 | [3] 1.01 | [4] 0.997

c1ccc(CNc2ncnc3nc[nH]c23)cc1 [Aminopurine, 6-benzyl]
inactive: [1] 1 | Shigella flexneri 1 | Vibrio cholerae 0.953 | [2] 1.01 | P. vulgatus RND KO 1 | P. vulgatus WT 0.985 | [3] 1 | [4] 0.995

CN1CCC(=C2c3ccccc3C=Cc3ccccc32)CC1 [Cyproheptadine hydrochloride]
inactive: [1] 0.998 | Shigella flexneri 1 | Vibrio cholerae 0.91 | [2] 1 | P. vulgatus RND KO 0.97 | P. vulgatus WT 0.976 | [3] 1.01 | [4] 0.969

Cc1c(N(C)CS(=O)(=O)O)c(=O)n(-c2ccccc2)n1C [Dipyrone sodium salt]
inactive: [1] 1.02 | Shigella flexneri 1.03 | Vibrio cholerae 1.09 | [2] 1.02 | P. vulgatus RND KO 0.999 | P. vulgatus WT 0.996 | [3] 1.01 | [4] 0.999

Nc1nc(=S)c2ncn([C@@H]3O[C@H](CO)[C@@H](O)[C@H]3O)c2[nH]1 [Thioguanosine]
active: [1] 0.828 | Shigella flexneri 0.0952 | [2] 0.826
inactive: Vibrio cholerae 0.957 | P. vulgatus RND KO 1.03 | P. vulgatus WT 1.06 | [3] 0.849 | [4] 0.779

Nc1ccc(S(=O)(=O)Nc2ccnn2-c2ccccc2)cc1 [Sulfaphenazole]
active: Vibrio cholerae 0.856
inactive: [1] 1 | Shigella flexneri 1.01 | [2] 1.01 | P. vulgatus RND KO 0.989 | P. vulgatus WT 0.961 | [3] 0.998 | [4] 0.981

C[C@@H]1C[C@H]2[C@@H]3CCC4=CC(=O)C=C[C@]4(C)[C@@]3(Cl)[C@@H](O)C[C@]2(C)[C@@]1(OC(=O)c1ccco1)C(=O)CCl [Mometasone furoate]
inactive: [1] 1.02 | Shigella flexneri 1.07 | Vibrio cholerae 1.01 | [2] 1.03 | P. vulgatus RND KO 1.04 | P. vulgatus WT 1.06 | [3] 1.01 | [4] 0.991

CN(C)CCn1nnnc1SCC1=C(C(=O)O)N2C(=O)[C@@H](NC(=O)Cc3csc(N)n3)[C@H]2SC1 [Cefotiam hydrochloride]
active: [1] 0.0032 | Shigella flexneri 0.0159 | Vibrio cholerae 0.0593 | [2] 0.03 | P. vulgatus RND KO 0.0136 | P. vulgatus WT 0.00849 | [3] 0.00304 | [4] 0.00289

COc1ccccc1OCCNCC(O)COc1cccc2[nH]c3ccccc3c12 (configuration not stated) [Carvedilol]
inactive: [1] 1.02 | Shigella flexneri 1 | Vibrio cholerae 0.994 | [2] 0.997 | P. vulgatus RND KO 0.995 | P. vulgatus WT 0.989 | [3] 0.994 | [4] 0.944

CC(=O)c1ccc2c(c1)N(CCCN(C)C)c1ccccc1S2 [Acetopromazine maleate salt]
inactive: [1] 1 | Shigella flexneri 1 | Vibrio cholerae 0.888 | [2] 0.949 | P. vulgatus RND KO 0.984 | P. vulgatus WT 0.963 | [3] 1 | [4] 0.969

CC(C)Cc1ccc([C@H](C)C(=O)O)cc1 [(S,+) Ibuprofen]
inactive: [1] 1.01 | Shigella flexneri 0.968 | Vibrio cholerae 0.95 | [2] 0.983 | P. vulgatus RND KO 0.989 | P. vulgatus WT 0.982 | [3] 0.994 | [4] 1

CN(C)CCCN1c2ccccc2Sc2ccccc21 [Promazine hydrochloride]
active: Vibrio cholerae 0.86
inactive: [1] 0.936 | Shigella flexneri 0.945 | [2] 0.965 | P. vulgatus RND KO 0.821 | P. vulgatus WT 0.776 | [3] 0.991 | [4] 0.971

CO/N=C(\C(=O)N[C@@H]1C(=O)N2C(C(=O)O)=C(COC(N)=O)CS[C@H]12)c1ccco1 [Cefuroxime sodium salt]
active: [1] 0.0484 | Shigella flexneri 0.0576 | Vibrio cholerae 0.0553 | [2] 0.0424 | P. vulgatus RND KO 0.011 | P. vulgatus WT 0.0132 | [4] 0.00393
inactive: [3] 0.342
